In the library only some 3.8% were active in any assay of this set; here they are far more common.
TIM10 inh – inhibits growth of TIM10 yeast strain; hit rate 1.4% among 330,000; S. cerevisiae TIM10 strain growth, BacTiter-Glo luminescence, 24 h; inhibition, % at 10 µM;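 active = inhibition of 40% or more at the single tested concentration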;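 note: wild-type TIM10 isogenic control strain grown at permissive 25 °C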
Yeast superoxide – caloric restriction mimetics inhibiting age-related superoxide in yeast; AID 2690; superoxide response (% of plate mean), % at 10 µM; S. cerevisiae aged cells, superoxide DHE fluorescence; active compounds read low; hit rate 0.18% among 330,000;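 active = superoxide response under a set limit, about three screen SD below normal, cut at about 65% in these data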;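 note: yeast aged for seven days with compound at 30 °C before DHE staining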
NLRP3 yeast inh – NALP3 inhibition in yeast | Yeast reconstituted NLRP3/ASC/caspase-1, beta-gal luminescence, 24 h | hit rate 0.39% among 330,000 | AID 2825 | inhibition, % at 10 µM;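 active = inhibition of 50% or more; inactive = inhibition below 50%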
tim10-1 inh – inhibits growth of tim10-1 mutant yeast | S. cerevisiae tim10-1 ts strain growth, BacTiter-Glo, 24 h | hit rate 2.2% among 330,000 | AID 463190 | inhibition, % at 20 µM;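 active = inhibition of at least 40%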;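 note: mutant grown at 25 °C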
tim23-1 inh – inhibits growth of tim23-1 mutant yeast; S. cerevisiae tim23-1 growth, BacTiter-Glo luminescence, 24 h; inhibition, % at 20 µM; hit rate 1.3% among 330,000;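 active = growth inhibition of the mutant yeast at or above 50%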;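 note: temperature-sensitive mutant grown at 25 °C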
tim10-1 conf – confirmation of tim10-1 mutant yeast growth inhibitors; shares compounds with tim10-1 inh; S. cerevisiae tim10-1 ts strain growth, BacTiter-Glo, 24 h; inhibition, % at 20 µM; hit rate 56% among 7,400; AID 463213;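 active = inhibition of yeast growth at or above a set limit in either of two repeat tests at 20 µM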;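 note: tim10-1 mutant grown at permissive 25 °C to find synthetic lethal compounds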
TIM10 conf – TIM10 yeast growth inhibition, confirmed; shares compounds with TIM10 inh; S. cerevisiae tim10 strain growth, BacTiter-Glo luminescence, 24 h; inhibition, % at 10 µM; hit rate 63% among 4,600; AID 463215;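 active = inhibition of yeast growth at or above a set limit in either of two replicates at 10 µM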; note: this counterscreen used the strain with wild-type TIM10
tim23-1 confirm – confirmation of tim23-1 mutant yeast growth inhibitors | inhibition, % at 20 µM | shares compounds with tim23-1 inh | S. cerevisiae tim23-1 growth, BacTiter-Glo luminescence, 24 h | AID 463218 | hit rate 83% among 4,400;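 active = inhibition above about 39% in either of two replicate wells at 20 µM, limit read from the data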;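 note: temperature-sensitive tim23-1 mutant grown at 25 °C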
Of the large screens only hits and unclear results are named; the others gave an inactive call (follow-up assays come after a bar, where shown).

C[n+]1cccc2c(Br)ccc([O-])c21	none
CN(C)C(=O)c1ccc2c(c1[N+](=O)[O-])C(=O)c1ccccc1C2=O	TIM10 inh 69, tim10-1 inh 71, tim23-1 inh 61 | tim10-1 conf 61 | TIM10 conf 63 | tim23-1 confirm 58
Cc1cccc(OCC(=O)O/N=C(\N)Cc2ccc(Cl)cc2)c1	TIM10 inh 72, tim10-1 inh 57, tim23-1 inh 75 | tim10-1 conf 40 | TIM10 conf 84 | tim23-1 confirm 70
CC(C)N1CCc2c(sc(NC(=O)c3ccc([N+](=O)[O-])o3)c2C(N)=O)C1	none
CCOC(=O)[C@@H]1[C@H]2COc3cc(OC)ccc3[C@H]2N2C(=O)N(c3ccc(C)cc3)C(=O)[C@@]12C	none
CCn1c(NN)nc2sc3c(c2c1=O)CCC3	none
COc1ccc(C/C(N)=N/OC(=O)c2cccs2)cc1	TIM10 inh 77, tim10-1 inh 46, tim23-1 inh 85 | tim10-1 conf 63 | TIM10 conf 74 | tim23-1 confirm 80
COCCNC(=O)c1ccc(NC(=O)C2(c3ccccc3)CCCC2)cc1	none
O=[N+]([O-])/C=C/c1cn(Cc2ccc(F)cc2)c2ccccc12	TIM10 inh 69, tim10-1 inh 72, tim23-1 inh 65 | tim10-1 conf 66 | TIM10 conf 74 | tim23-1 confirm 71
O=C(NCCCN1CCOCC1)c1ccc(CSCc2cccc(Cl)c2)o1	none
O=C(/C=C/c1ccc(F)cc1)c1ccccc1Br	TIM10 inh 44, tim10-1 inh 47, tim23-1 inh 62 | tim10-1 conf 64 | TIM10 conf 64 | tim23-1 confirm 58
CC1CCCCC1NC(=O)NC(=O)COC(=O)c1ccc(OC(F)F)cc1 (configuration not stated)	none (no result: Yeast superoxide)
CCOC(=O)C1=C(CSc2nc(CC)c(C)cc2C#N)OC(N)=C(C#N)C1c1ccc(OC)cc1 (configuration not stated)	tim10-1 inh 41, tim23-1 inh 54 | tim10-1 conf inactive | tim23-1 confirm 61
O=C(CCN1CCN(c2ccccc2F)CC1)c1ccc(Br)cc1	none
CS(=O)(=O)N1CCN(Cc2ccc([N+](=O)[O-])cc2)CC1	none
Cc1ccc(NC(=O)CN2C(=O)S/C(=C/c3ccncc3)C2=O)cc1	TIM10 inh 42, tim10-1 inh 45, tim23-1 inh 56 | tim10-1 conf 42 | TIM10 conf 43 | tim23-1 confirm 51
C[C@H](NC(=O)c1ccccc1Cl)C(=O)OC(C(=O)Nc1cc(C(F)(F)F)ccc1Cl)c1ccccc1 (some centres not stated)	none
O=S1(=O)N=C(Nc2ccc(N3CCOCC3)cc2)c2ccccc21	none
CCOC(=O)[C@@H]1[C@H]2COc3cc(OC)ccc3[C@@H]2N2C(=O)N(c3ccc(C(F)(F)F)cc3)C(=O)[C@@]12C	none
Cc1cccc2c1NC(=O)C21N2CCCC2C(C(=O)c2ccc3ccccc3c2)C12C(=O)Nc1ccccc12 (configuration not stated)	TIM10 inh 43, tim10-1 inh 46, tim23-1 inh 51 | tim10-1 conf 71 | TIM10 conf 66 | tim23-1 confirm 57
COC(=O)C1=C(C)N(c2cc(Cl)cc(Cl)c2)C(=O)C1	tim10-1 inh 56, tim23-1 inh 53 | tim10-1 conf 54 | tim23-1 confirm 46
Cc1ccc2occ(C(=O)c3ccco3)c(=O)c2c1	TIM10 inh 49, tim10-1 inh 42, tim23-1 inh 71 | tim10-1 conf inactive | TIM10 conf inactive | tim23-1 confirm 51
CNc1nc(-c2c(C)n(C)c3ccc(OC)cc23)cs1	none
Cc1cc(C)n(-c2cc(C(C)(C)C)nc3c(-c4ccccc4)cnn23)n1	tim10-1 inh 47, tim23-1 inh 51 | tim10-1 conf 41 | tim23-1 confirm 48
CCCCN(C(=O)C1CC(=O)N(Cc2ccc(C)cc2)C1)c1c(N)n(CC(C)C)c(=O)[nH]c1=O (configuration not stated)	none
Cc1ccc(C(c2cc(Cl)c3cccnc3c2O)N2CCN(C)CC2)cc1 (configuration not stated)	tim10-1 inh 41.0, tim23-1 inh 55.1 | tim10-1 conf inactive | tim23-1 confirm 79.7
COc1ccc([C@H]2Oc3cc(O)cc(O)c3C(=O)C2[C@@H]2C(=O)c3c(O)cc(O)cc3O[C@@H]2c2ccc(OC)cc2)cc1 (some centres not stated)	tim10-1 inh 49, tim23-1 inh 60 | tim10-1 conf 46 | tim23-1 confirm 49
O=C(c1cccs1)N(C(=O)c1cccs1)c1ccc(Br)cn1	TIM10 inh 63.3, tim10-1 inh 41.6, tim23-1 inh 75.3 | tim10-1 conf 30.9 | TIM10 conf 50.2 | tim23-1 confirm 62.0
Cc1cc(C)n(CC(O)Cn2c3ccc(Cl)cc3c3cc(Cl)ccc32)c(=O)n1 (configuration not stated)	TIM10 inh 61, tim10-1 inh 57, tim23-1 inh 54 | tim10-1 conf 54 | TIM10 conf 56 | tim23-1 confirm 47
CN(C)c1ccc(N/C(N)=N/c2nc(C(F)(F)F)cc(C(F)(F)F)n2)cc1	none
CCN(CC)C(=S)SC1CCCCN(C(=O)c2ccccc2)C1=O (configuration not stated)	none | TIM10 conf inactive
Cc1cc(NC(=O)c2c(F)cccc2F)n(-c2nc3ccccc3[nH]2)n1	none
CC(C)(C)C(=O)OC/C(N)=N/OC(=O)c1ccc(Cl)cc1	TIM10 inh 44, tim10-1 inh 60, tim23-1 inh 76 | tim10-1 conf 47 | TIM10 conf 68 | tim23-1 confirm 73
Cc1ccc(CS(=O)(=O)c2ncc(Cl)c(C(=O)Nc3ccc(OC(F)F)cc3)n2)cc1	tim10-1 inh 44, tim23-1 inh 65 | tim10-1 conf inactive | tim23-1 confirm 52
C/C(CC(=O)Nc1ccc(Cl)c(C(F)(F)F)c1)=N\NC(=O)c1ccccc1O	tim10-1 inh 47, tim23-1 inh 57 | tim10-1 conf 39 | tim23-1 confirm 41
Cn1ccsc1=NC(=O)c1ccc([N+](=O)[O-])o1	tim10-1 inh 50, tim23-1 inh 57 | tim10-1 conf inactive | tim23-1 confirm 58
COC(=O)Cc1ccc(NC(=S)Nc2ccc(N3CCOCC3)cc2)cc1	none
COc1ccc(C(=O)/C=C2/C(=O)Nc3ccccc32)cc1OC	TIM10 inh 76, tim10-1 inh 64, tim23-1 inh 80 | tim10-1 conf 65 | TIM10 conf 73 | tim23-1 confirm 57
CCOC(=O)C1=C(Cc2ccc(Cl)cc2)C(=O)c2ccccc2C1=O	TIM10 inh 57, tim10-1 inh 64, tim23-1 inh 67 | tim10-1 conf 67 | TIM10 conf 58 | tim23-1 confirm 63
C/C(=N\NC(=O)c1ccc(F)cc1)c1ccccn1	none
Cc1nc2ccccn2c1C(=O)N/N=C/c1cc(C)n(-c2ccc(Br)cc2)c1C	tim10-1 inh 44, tim23-1 inh 60 | tim10-1 conf inactive | tim23-1 confirm 41
Cc1ncc(CO)c(/C=N/NC(=S)Nc2ccc(C(C)C)cc2)c1O	none
